According to the supplement of paper PMC8728848:
This is one part of a sample in which the strongest signals are shown more often than they occur.

B1: PMA (Polygonatum multiflorum) (protein)
chain: LLTTTLFVFISSTRSLASTNVLYSDVGNAILNAKESLIYGDYRLDMQSDCNLVLYNKAAPYWASGTRWSWGGNCHLNLQSNGELVMYAYLGRTRIAIWRSGIISATGSYALVLKYDGALHVHGPSLWSTNATGPTTPTTASWSIDSTLWSGDVATIGPTIANGDYKLELLDTCNLTLSNTKTGQVLWYTNTTDWVHDCYVNIEGNGELKIKYLGGATLWSNKVGAGYTNNYVLGLRPDGKLDTYNAPIWSPTIGPGVHVAPAVYNASSNAVAAEGNGEKIAMVTGRAKNST
B2: CGL3 (Coprinopsis cinerea) (protein)
chain: MGHHHHHHHHSGFHILRLESTVDLSEPLKDNGIIVFQSDKLDLEPSPNLGPTGIDNTNVNLINAKGDVLLHIGIRRRENAFVFNSIPYGESRGPEERIPLEGTFGDRRDPSITVFDHPDRYQIMIDYKTVYYYKKRLEGRCEKVSYKINEGQTPPFSDVLGVTVLYFANVMPRAN

What was measured:
Experiment in all cases: glycan array binding signal (z-score within array); higher = stronger binding
Settings in all cases: glycan notation: IUPAC condensed, linker removed
[1] = biological target: Fuc(a1-2)[GalNAc(a1-3)]Gal(b1-4)Glc
Method in brief: (§1)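 Arrays were curated from the Consortium for Functional Glycomics database, 3228 in total, and kept only where the protein sequence was available. Binding is expressed as a within-array Z-score. This score was averaged across arrays of the same protein sequence at different concentrations or buffers and across linkers, and negative values can be read as non-binding.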

[2] = biological target: Fuc(a1-2)[GalNAc(a1-3)]Gal(b1-4)[Fuc(a1-3)]GlcNAc
Method in brief: as §1

Gal(a1-4)Gal(b1-4)Glc = biological target: Gal(a1-4)Gal(b1-4)Glc
Method in brief: as §1

Gal(b1-3)Gal = biological target: Gal(b1-3)Gal
Method in brief: as §1

Gal(b1-4)GlcNAc = biological target: Gal(b1-4)GlcNAc
Method in brief: as §1

[3] = biological target: Gal(b1-4)GlcNAc(b1-2)Man(a1-3)[Gal(b1-4)GlcNAc(b1-2)Man(a1-6)]Man(b1-4)GlcNAc(b1-4)GlcNAc
Method in brief: as §1

GalNAc(a1-3)Gal = biological target: GalNAc(a1-3)Gal
Method in brief: as §1

GalNAc(b1-4)GlcNAc = biological target: GalNAc(b1-4)GlcNAc
Method in brief: as §1

[4] = biological target: GlcNAc(b1-2)Man(a1-3)[GlcNAc(b1-2)Man(a1-6)]Man(b1-4)GlcNAc(b1-4)GlcNAc
Method in brief: as §1

GlcNAc(b1-3)Gal = biological target: GlcNAc(b1-3)Gal
Method in brief: as §1

[5] = biological target: GlcNAc(b1-6)Gal(b1-4)GlcNAc
Method in brief: as §1

[6] = biological target: Man(a1-2)Man(a1-2)Man(a1-6)[Man(a1-3)]Man
Method in brief: as §1

[7] = biological target: Man(a1-2)Man(a1-3)[Man(a1-2)Man(a1-6)]Man
Method in brief: as §1

[8] = biological target: Man(a1-3)[Man(a1-6)]Man(a1-6)[Man(a1-3)]Man(b1-4)GlcNAc(b1-4)GlcNAc
Method in brief: as §1

[9] = biological target: Neu5Ac(a2-3)Gal(b1-3)[Neu5Ac(a2-3)Gal(b1-4)]GlcNAc
Method in brief: as §1

Neu5Ac(a2-3)Gal(b1-4)Glc = biological target: Neu5Ac(a2-3)Gal(b1-4)Glc
Method in brief: as §1

Neu5Ac(a2-6)Gal(b1-4)Glc = biological target: Neu5Ac(a2-6)Gal(b1-4)Glc
Method in brief: as §1

[10] = biological target: Neu5Ac(a2-8)Neu5Ac(a2-8)Neu5Ac(a2-8)Neu5Ac(a2-3)[GalNAc(b1-4)]Gal(b1-4)Glc
Method in brief: as §1

[11] = biological target: Fuc(a1-2)[GalNAc(a1-4)]Gal(b1-4)GlcNAc
Method in brief: as §1

Gal(a1-4)Gal(b1-4)GlcNAc = biological target: Gal(a1-4)Gal(b1-4)GlcNAc
Method in brief: as §1

[12] = biological target: Gal(b1-3)GlcNAc(b1-3)Gal(b1-4)Glc
Method in brief: as §1

[13] = biological target: Gal(b1-4)GlcNAc(b1-3)GalNAc
Method in brief: as §1

[14] = biological target: Gal(b1-4)GlcNAc(b1-6)[Gal(b1-3)]GalNAc
Method in brief: as §1

Gal3S(b1-4)Glc = biological target: Gal3S(b1-4)Glc
Method in brief: as §1

[15] = biological target: GlcNAc(b1-2)Gal(b1-3)GalNAc
Method in brief: as §1

[16] = biological target: GlcNAc(b1-4)GlcNAc(b1-4)GlcNAc
Method in brief: as §1

[17] = biological target: Neu5Ac(a2-6)Gal(b1-4)GlcNAc(b1-3)Gal(b1-4)GlcNAc
Method in brief: as §1

[18] = biological target: Neu5Ac(a2-8)Neu5Ac(a2-3)[GalNAc(b1-4)]Gal(b1-4)Glc
Method in brief: as §1

[19] = biological target: Neu5Gc(a2-3)Gal(b1-3)GlcNAc
Method in brief: as §1

Row | Binder | glycan array binding signal (z-score) [1] | glycan array binding signal (z-score) [2] | glycan array binding signal (z-score) (Gal(a1-4)Gal(b1-4)Glc) | glycan array binding signal (z-score) (Gal(b1-3)Gal) | glycan array binding signal (z-score) (Gal(b1-4)GlcNAc) | glycan array binding signal (z-score) [3] | glycan array binding signal (z-score) (GalNAc(a1-3)Gal) | glycan array binding signal (z-score) (GalNAc(b1-4)GlcNAc) | glycan array binding signal (z-score) [4] | glycan array binding signal (z-score) (GlcNAc(b1-3)Gal) | glycan array binding signal (z-score) [5] | glycan array binding signal (z-score) [6] | glycan array binding signal (z-score) [7] | glycan array binding signal (z-score) [8] | glycan array binding signal (z-score) [9] | glycan array binding signal (z-score) (Neu5Ac(a2-3)Gal(b1-4)Glc) | glycan array binding signal (z-score) (Neu5Ac(a2-6)Gal(b1-4)Glc) | glycan array binding signal (z-score) [10] | glycan array binding signal (z-score) [11] | glycan array binding signal (z-score) (Gal(a1-4)Gal(b1-4)GlcNAc) | glycan array binding signal (z-score) [12] | glycan array binding signal (z-score) [13] | glycan array binding signal (z-score) [14] | glycan array binding signal (z-score) (Gal3S(b1-4)Glc) | glycan array binding signal (z-score) [15] | glycan array binding signal (z-score) [16] | glycan array binding signal (z-score) [17] | glycan array binding signal (z-score) [18] | glycan array binding signal (z-score) [19]
1 | B1 | -0.249 | -0.236 | -0.244 | -0.195 | -0.068 | 7.37 | -0.253 | -0.246 | 5.03 | -0.263 | -0.255 | 5.65 | 4.98 | 2.16 | -0.191 | -0.233 | -0.255 | -0.245 |  |  |  |  |  |  |  |  |  |  | 
2 | B2 |  |  |  |  |  |  |  | 6.64 |  |  |  |  |  |  | -0.222 |  |  |  | -0.216 | -0.049 | 2.51 | -0.201 | -0.193 | 0.022 | -0.197 | 8.4 | -0.21 | -0.128 | -0.191
